From PubChem BioAssay (NCATS)
Results filed as inconclusive are left out. Calls of active or inactive are those of the source. Calls follow the shape of the dose curve; as a rule, active = well fitted cell-killing curve with a large enough effect; inconclusive = small, poorly fitted or top-dose-only effect, or effect the other way; inactive = flat fitted curve, though single readings scatter.

Legend:
Assay in all cases: Primary qHTS to identify gynecologic anti-cancer compounds using libraries of approved drugs and bioactive compounds (AID 1345084); also: nearly all actives have a fitted effect of over 55% in size
[1] = test system: C33A; conditions: Gynecologic cancer cell panel viability, ATPlite luminescence, 48 h; series mostly up to 57.5 µM
Outline: (§1)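 In this quantitative HTS, cell killing is estimated from loss of ATP-dependent luciferase light. Cells see five compound concentrations over a 48 h exposure.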

[2] = test system: CAOV3; conditions: Gynecologic cancer cell panel viability, ATPlite luminescence, 48 h; series mostly up to 57.5 µM
Outline: as §1

[3] = test system: CASKI; conditions: Gynecologic cancer cell panel viability, ATPlite luminescence, 48 h; series mostly up to 57.5 µM
Outline: as §1

[4] = test system: Es-2; conditions: Gynecologic cancer cell panel viability, ATPlite luminescence, 48 h; series mostly up to 57.5 µM
Outline: as §1

[5] = test system: HeLa; conditions: Gynecologic cancer cell panel viability, ATPlite luminescence, 48 h; series mostly up to 57.5 µM
Outline: as §1

[6] = test system: Hek293T; conditions: Gynecologic cancer cell panel viability, ATPlite luminescence, 48 h, control line for the selectivity index; series mostly up to 57.5 µM
Outline: as §1
% is scaled to controls: 0 for no effect and ±100 for the full control effect.

CC1OC(OCC2OC(OC3CCC4(C)C(CCC5(C)C4CC=C4C6CC(C)(C)CCC6(C(=O)OC6OC(CO)C(O)C(O)C6O)CCC45C)C3(C)CO)C(O)C(O)C2O)C(O)C(O)C1O (stereo not given)
inactive: activity change, negative = cytotoxicity [1] 10.1% [at 11.6 µM] | activity change, negative = cytotoxicity [2] 17.5% [at 11.6 µM] | activity change, negative = cytotoxicity [3] 14.8% [at 11.6 µM] | activity change, negative = cytotoxicity [4] 0.0336% [at 11.6 µM] | activity change, negative = cytotoxicity [5] -1.23% [at 11.6 µM] | activity change, negative = cytotoxicity [6] -5.88% [at 11.6 µM]

C=C(C)C1CC[C@]2(C(=O)O)CC[C@]3(C(=O)O)[C@H](CCC4[C@@]5(C)CC[C@H](O)C(C)(C)C5CC[C@]43C)C12 (stereo not given in full)
inactive: Potency [1] | Potency [2] | Potency [3] | Potency [4] | Potency [5] | Potency [6]

CC(C)CN(C[C@@H](O)[C@H](Cc1ccccc1)NC(=O)O[C@@H]1CO[C@H]2OCC[C@H]21)S(=O)(=O)c1ccc(N)cc1
inactive: Potency [1] | Potency [2] | Potency [3] | Potency [4] | Potency [5] | Potency [6]

CC1(C)CC2C=C(C(=O)O)C3COC(=O)C(O)(CO)C23C1 (stereo not given)
inactive: Potency [1] | Potency [2] | Potency [3] | Potency [4] | Potency [5] | Potency [6]

C[C@H]1Oc2cc(cnc2N)-c2c(nn(C)c2C#N)CN(C)C(=O)c2ccc(F)cc21
inactive: Potency [1] | Potency [2] | Potency [3] | Potency [4] | Potency [5] | Potency [6]

COC(=O)CCC(=O)OC[C@]1(C)CCC[C@@]2(C)C3CC[C@]4(C)C=CC3(CCC12)C4 (stereo not given in full)
inactive: Potency [1] | Potency [2] | Potency [3] | Potency [4] | Potency [5] | Potency [6]

CC(=O)NC1C(OC(C)(C)C2CCC3(C)C=C(C4CCC5C4(C)CC(O)C4OC(C(C)(C)O)CCC45C)CCC3O2)OC(CO)C(O)C1O (stereo not given)
inactive: Potency [1] | Potency [2] | Potency [3] | Potency [4] | Potency [5] | Potency [6]

COc1ccc(C2COc3cc(O)ccc3C2)c(O)c1 (stereo not given)
inactive: Potency [1] | Potency [2] | Potency [3] | Potency [4] | Potency [5] | Potency [6]

COC(=O)c1ccnc(-c2cc(C(=O)NCCc3ccccc3)ccn2)c1
inactive: Potency [1] | Potency [2] | Potency [3] | Potency [4] | Potency [5] | Potency [6]

Cc1cc(=O)oc2c(C=O)c(O)ccc12
inactive: Potency [1] | Potency [2] | Potency [3] | Potency [4] | Potency [5] | Potency [6]

CC1OC(OC2C(C)OC(OC3C(OC(=O)C45CCC(C)(C)CC4C4=CCC6C7(C)CCC(OC8OC(C(=O)O)C(O)C(O)C8OC8OC(CO)C(O)C(OC9OC(C)C(O)C(O)C9O)C8O)C(C)(CO)C7CCC6(C)C4(C)CC5)OC(CO)C(O)C3O)C(O)C2O)C(O)C(O)C1O (stereo not given)
inactive: activity change, negative = cytotoxicity [1] 1.01% [at 6.55 µM] | activity change, negative = cytotoxicity [2] 6.9% [at 6.55 µM] | activity change, negative = cytotoxicity [3] 16.9% [at 6.55 µM] | activity change, negative = cytotoxicity [4] 0.662% [at 6.55 µM] | activity change, negative = cytotoxicity [5] 5.48% [at 6.55 µM] | activity change, negative = cytotoxicity [6] -2.51% [at 6.55 µM]

C/C=C/C=C/C(O)=C1\C(O)=C(C)C(=O)[C@@]2(C)OC(=O)[C@@](C)(NC(=O)/C=C/C(=O)O)[C@@H]12
inactive: Potency [1] | Potency [2] | Potency [3] | Potency [4] | Potency [5] | Potency [6]

CC1=C(CCC(C)O[C@@H]2O[C@H](CO)[C@@H](O)[C@H](O)[C@H]2O)C(C)(C)CCC1=O (stereo not given in full)
inactive: Potency [1] | Potency [2] | Potency [3] | Potency [4] | Potency [5] | Potency [6]

CC1OC(OC2C(CO)OC(OCC3OC(OC(=O)C45CCC(C)(C)CC4C4=CCC6C7(C)CCC(OC8OC(CO)C(O)C(OC9OC(CO)C(O)C(O)C9O)C8O)C(C)(C)C7CCC6(C)C4(C)CC5)C(O)C(O)C3O)C(O)C2O)C(O)C(O)C1OC1OC(CO)C(O)C(O)C1O (stereo not given)
inactive: activity change, negative = cytotoxicity [1] -0.229% [at 6.55 µM] | activity change, negative = cytotoxicity [2] -14.1% [at 6.55 µM] | activity change, negative = cytotoxicity [3] 8.74% [at 6.55 µM] | activity change, negative = cytotoxicity [4] 5.26% [at 6.55 µM] | activity change, negative = cytotoxicity [5] 3.66% [at 6.55 µM] | activity change, negative = cytotoxicity [6] 13.1% [at 6.55 µM]

C=C1C(=O)OC2CC(C)=C(C(C)CCCO)C(O)C12 (stereo not given)
inactive: Potency [1] | Potency [2] | Potency [3] | Potency [4] | Potency [5] | Potency [6]

C1CCC[C@H]2CCCN3CC[C@@H](CCCCCC[C@@H]4CCCN5CC[C@@H](CC1)O[C@@H]45)O[C@@H]23
inactive: activity change, negative = cytotoxicity [1] 6.95% [at 0.155 µM] | activity change, negative = cytotoxicity [2] 1.15% [at 0.155 µM] | activity change, negative = cytotoxicity [3] -13.7% [at 0.155 µM] | activity change, negative = cytotoxicity [4] 2.67% [at 0.155 µM] | activity change, negative = cytotoxicity [5] 18.4% [at 0.155 µM] | activity change, negative = cytotoxicity [6] 4.56% [at 0.155 µM]

COc1cccc2cc3c(c(O[C@@H]4O[C@H](CO[C@@H]5O[C@H](CO)[C@@H](O)[C@H](O)[C@H]5O)[C@@H](O)[C@H](O)[C@H]4O)c12)C(C)OC3=O (stereo not given in full)
inactive: Potency [1] | Potency [2] | Potency [3] | Potency [4] | Potency [5] | Potency [6]

CNS(=O)(=O)CC1CCC(N(C)c2ncnc3[nH]ccc23)CC1 (stereo not given)
inactive: Potency [1] | Potency [2] | Potency [3] | Potency [4] | Potency [5] | Potency [6]

O=C1NC2CCc3nc4ccccc4c(=O)n3C2=Nc2ccccc21 (stereo not given)
inactive: Potency [1] | Potency [2] | Potency [3] | Potency [4] | Potency [5] | Potency [6]

COC1CC(O[C@H]2CC[C@@]3(C)C(CCC4C3[C@H](OC(C)=O)[C@@H](OC(=O)/C=C/c3ccccc3)[C@]3(C)C(C(C)=O)CC[C@]43O)C2)OC(C)C1OC1CC(OC)C(OC2CC(OC)C(OC3OC(C)C(OC4OC(CO)C(O)C(O)C4O)C(OC)C3O)C(C)O2)C(C)O1 (stereo not given in full)
inactive: activity change, negative = cytotoxicity [1] -1.17% [at 6.55 µM] | activity change, negative = cytotoxicity [2] 6.87% [at 6.55 µM] | activity change, negative = cytotoxicity [3] 1.19% [at 6.55 µM] | activity change, negative = cytotoxicity [4] 0.971% [at 6.55 µM] | activity change, negative = cytotoxicity [5] -3.04% [at 6.55 µM] | activity change, negative = cytotoxicity [6] -2.25% [at 6.55 µM]
